LYPLA2 inh = blocks human lysophospholipase 2, a PME1 counter-screen | O95372 | recombinant LYPLA2, FP-Rh probe fluorescence polarization | inhibition, % at 5.9 µM | actives 0.38% (n = 320,000) | AID 2177;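 active means inhibition above the screen-wide mean plus 3 SD, limit set per campaign, cut at about 26% in these data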;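 further: 0% = LYPLA2 with DMSO and 100% = wells lacking LYPLA2 enzyme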
LYPLA1 counter = counter-screen for PME1 inhibitors: inhibitors of human LYPLA1; O75608; recombinant LYPLA1, FP-Rh probe fluorescence polarization; inhibition, % at 5.9 µM; actives 0.16% (n = 320,000);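 active means inhibition above the mean of all tested compounds plus 3 SD, set per campaign, cut at about 14% in these data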;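 further: inhibitors block serine hydrolase probe labeling of LYPLA1 so polarization falls; 0% = enzyme with DMSO and 100% = wells lacking LYPLA1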
PAFAH1B2 FP inh = inhibitors of human PAFAH1B2 | P68402 | recombinant PAFAH1B2, FP-rhodamine activity probe, fluorescence polarization | inhibition, % at 3.39 µM | actives 1.2% (n = 340,000) | AID 492953;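 active means inhibition above the mean of all tested compounds plus 3 SD, cut at about 24% in these data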;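 further: 0% = enzyme with DMSO and 100% = wells lacking PAFAH1B2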
Target sequence (P68402 whole entry, looked up): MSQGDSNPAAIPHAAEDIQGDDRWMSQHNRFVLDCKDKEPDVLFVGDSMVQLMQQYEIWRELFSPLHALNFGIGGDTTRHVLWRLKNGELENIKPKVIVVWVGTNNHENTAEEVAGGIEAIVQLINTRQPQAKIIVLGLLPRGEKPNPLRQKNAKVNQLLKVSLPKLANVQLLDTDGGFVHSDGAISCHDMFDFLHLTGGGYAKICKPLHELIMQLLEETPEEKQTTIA
PAFAH2 inh = inhibitors of human PAFAH2 | recombinant PAFAH2, FP-rhodamine activity probe, fluorescence polarization | inhibition, % at 3.39 µM | actives 0.99% (n = 340,000) | AID 492956;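 active means inhibition above the mean over all tested compounds plus 3 SD, cut at about 30% in these data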;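 further: inhibitors block probe labeling of enzyme so polarization drops; 0% = enzyme with DMSO and 100% = wells lacking PAFAH2 protein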
pPAFAH FP inh = inhibitors of human plasma PAF acetylhydrolase (pPAFAH); recombinant pPAFAH, FP-rhodamine probe fluorescence polarization; inhibition, % at 3.39 µM; actives 1.5% (n = 330,000); AID 463082;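 active means inhibition above the mean inhibition across the screen plus 3 SD, cut at about 25% in these data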;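 further: inhibitors block binding of the rhodamine activity-based probe so polarization drops; 0% = enzyme with DMSO and 100% = wells lacking pPAFAH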
Target sequence (Q13093 whole entry, looked up): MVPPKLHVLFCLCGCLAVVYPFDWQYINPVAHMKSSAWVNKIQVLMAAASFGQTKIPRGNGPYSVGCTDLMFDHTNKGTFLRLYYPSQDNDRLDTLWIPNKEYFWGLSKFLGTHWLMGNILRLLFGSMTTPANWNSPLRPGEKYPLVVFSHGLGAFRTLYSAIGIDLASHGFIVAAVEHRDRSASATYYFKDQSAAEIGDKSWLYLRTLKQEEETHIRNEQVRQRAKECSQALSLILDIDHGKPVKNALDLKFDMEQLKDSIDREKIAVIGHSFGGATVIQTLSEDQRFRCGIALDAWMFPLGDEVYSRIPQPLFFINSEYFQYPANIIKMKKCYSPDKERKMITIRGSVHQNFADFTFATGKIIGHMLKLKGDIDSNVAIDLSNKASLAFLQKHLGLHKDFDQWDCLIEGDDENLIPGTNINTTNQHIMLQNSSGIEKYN
PAFAH1B3 FP inh = PAFAH1B3 (human) inhibition; inhibition, % at 3.39 µM; recombinant PAFAH1B3, FP-rhodamine probe, fluorescence polarization; actives 0.28% (n = 340,000); Q15102;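 active means inhibition above the screen-wide average of all tested compounds plus 3 SD, cut at about 25% in these data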;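 further: 0% = enzyme with DMSO only and 100% = wells lacking PAFAH1B3 protein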
LYPLA2 conf = counter-screen for PME1 inhibitors: confirmation of human LYPLA2 inhibitors; AID 2232; shares compounds with LYPLA2 inh; inhibition, % at 5.9 µM; recombinant LYPLA2, FP-Rh probe fluorescence polarization; actives 72% (n = 1,100);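 active means mean inhibition across replicates above the hit cutoff set in the primary screen, cut at about 26% in these data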;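 further: blocked labeling of the enzyme by serine hydrolase FP-Rh probe lowers polarization; 0% = enzyme with DMSO and 100% = wells lacking LYPLA2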
LYPLA2 gel ABPP = blocks human acyl-protein thioesterase 2 in gel ABPP. rhLYPLA2 in mouse brain proteome, gel ABPP FP-Rh. actives 30% (n = 150). inhibition, % at 20 µM. shares compounds with LYPLA2 inh;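 active means inhibition of LYPLA2 enzyme probe labeling above about 50%, limit read from the data; inactive means inhibition below that limit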;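 further: loss of FP-Rh probe labeling of the LYPLA2 gel band measured as band density; 0% = DMSO only control band and 100% = blank gel background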
* hit, by the source's call; . = not tested or not shown. The list is not random: actives were taken first. Their share in the collection is about 2.9%.

SMILES	LYPLA2 inh	LYPLA1 counter	PAFAH1B2 FP inh	PAFAH2 inh	pPAFAH FP inh	PAFAH1B3 FP inh	LYPLA2 conf	others
Cc1ccc(OCC(=O)OCC(=O)c2ccccc2)cc1C	29*	2	2	1	11	5	2
CCOC(=O)c1cnn2c(C)cc(-c3ccc(F)cc3)nc12	10	2	0	-1	0	-2	.
COc1ccc(N2CCN(C(=O)CCCOc3cc(=O)n(C)c4ccccc34)CC2)cc1	31*	1	6	-4	6	6	33*
CCOC(=O)c1cc(-c2ccc(OC)cc2)n(CCC(=O)NC2CCN(Cc3ccccc3)CC2)c1C	-1	-1	-1	-7	16	4	.
O=C1c2ccc(Cl)cc2S(=O)(=O)c2cccc(C(=O)N3CCN(c4ccc(Cl)cn4)CC3)c21	5	1	4	0	8	2	.
Cc1nn(-c2ccccc2)c2sc(C(=O)OC3CCOC3=O)cc12 (stereo unspecified)	36*	-7	3	-3	4	0	43*
O=C(COc1ccccc1[N+](=O)[O-])Nc1ccc(N2CCN(C(=O)c3cccs3)CC2)cc1	46*	10	-2	0	11	4	48*
CO/N=C/c1ccc(N2CCN(C(=O)c3ccc(C)cc3)CC2)c([N+](=O)[O-])c1	37*	3	8	-1	5	10	39*
CC(=O)OCCNc1cc(N2CCN(C)CC2)c2noc3c2c1C(=O)c1ccccc1-3	.	.	6	11	.	3	.
Cc1cc(C)cc(NC(=O)CN2C(=O)COc3ccc(S(=O)(=O)N4CCCC4)cc32)c1	37*	1	0	6	2	-2	33*
Nc1ccccc1SSc1ccccc1N	9	1	2	-1	5	2	.
COc1cccc(NC(=O)Nc2cccnc2)c1	-4	-1	6	-7	3	10	.
COc1cccc(S(=O)(=O)NCc2ccc(C(=O)N3CCN(c4ccccc4OC)CC3)cc2)c1	58*	0	-2	2	3	14	70*	LYPLA2 gel ABPP=34
N#C/C(=C\c1ccc(N2CCOCC2)o1)C(=O)NCC1CCCO1 (stereo unspecified)	4	1	3	5	-2	6	.
C=C1CCC[C@]2(C)C[C@H]3OC(=O)C(CNC(C)CC)[C@H]3CC12 (stereo partly specified)	6	-5	10	3	1	11	.
CN(Cc1nc(-c2cccnc2)no1)S(=O)(=O)c1ccc(Br)cc1	41*	-1	15	6	2	2	31*
COc1ccc(/C=C2\Sc3ccc(C(=O)NCc4cccnc4)cc3N(C)C2=O)cc1OC	28*	7	-2	-6	8	4	13
CCC(=O)C1CCCN(C(=O)c2ccc3nc(-c4cccc(OC)c4)oc3c2)C1 (stereo unspecified)	29*	8	0	-2	3	2	40*
O=C(O/N=C/c1ccc2c(c1)OCO2)c1ccccc1Cl	26*	3	.	.	37*	.	14
Cc1cc(C(=O)NC(C)c2ccccc2)c2cc(F)ccc2n1 (stereo unspecified)	28*	3	6	5	-1	8	13
Cc1oc2c(O)c(O)ccc2c(=O)c1-c1ccccc1	-5	-5	9	11	19	7	.
CCC(=O)NC(=S)Nc1ccc(N2CCN(C(=O)c3ccc(Cl)cc3)CC2)cc1	29*	2	2	6	6	3	36*
O=C(Nc1nnc(CCc2ccccc2)s1)c1ccc(F)cc1	-2	0	4	1	-2	-3	.
COCCCNC(=O)/C=C/c1ccc(Cl)cc1Cl	0	-2	7	-8	6	4	.
CCOC(=O)Cn1c(=O)oc2cc(S(=O)(=O)NC3CCCCC3)ccc21	4	-1	5	-1	6	-8	.
SMILES	LYPLA2 inh	LYPLA1 counter	PAFAH1B2 FP inh	PAFAH2 inh	pPAFAH FP inh	PAFAH1B3 FP inh	LYPLA2 conf	others
CCOc1ccc(CCNC(=O)CCc2nc3ccccc3[nH]2)cc1OCC	1	-1	3	5	2	6	.
COC(=O)c1ccc(N2CCC(c3cc(-c4ccc(OC)cc4)n[nH]3)CC2)c([N+](=O)[O-])c1	26*	-11	-2	-9	-1	-1	26
O=C(Cn1cnc2c(nnn2Cc2ccc(F)cc2)c1=O)N1CCN(c2ccccc2)CC1	6	2	1	-6	-1	-5	.
O=[N+]([O-])c1cc(Cl)ccc1Oc1ccc(-c2nnco2)cc1	27*	7	3	2	5	8	28*
O=C(NNC(=O)C12CC3CC(CC(C3)C1)C2)c1ccncc1	-4	0	9	-11	0	9	.
O=C(COC(=O)C1(c2ccccc2F)CCCC1)NCc1cccs1	2	0	7	3	4	11	.
CCOC(=O)N1CCN(C(=O)c2ccc(N(Cc3ccccc3Cl)S(C)(=O)=O)cc2)CC1	-3	0	0	5	3	2	.
Cc1cccc(C(=O)NCCN(C)C)c1	-2	-1	1	3	0	-1	.
COc1cccc(/C=C/C(=O)OCC(=O)NC(=O)NC2CCCC2)c1	9	4	5	20	0	8	.
O=C(Cn1cc([N+](=O)[O-])cn1)Nc1ccc(Cn2cc(Br)cn2)cc1	56*	4	5	-6	-1	10	57*	LYPLA2 gel ABPP=20
O=C(CN1C(=O)NC2(CCCC2)C1=O)Nc1ccc(S(=O)(=O)N2CCOCC2)cc1	30*	4	10	8	1	10	1
COC(=O)c1ccc(C2/C(=C(/O)c3ccc4c(c3)CC(C)O4)C(=O)C(=O)N2Cc2ccncc2)cc1 (stereo unspecified)	4	1	1	4	4	7	.
O=C(CS(=O)(=O)c1cn(Cc2ccc(F)cc2)c2ccccc12)N1CCCCC1	4	5	21	12	3	10	.
O=C(NNc1ccc(Cl)cc1)c1sccc1Cl	-1	-2	3	5	0	4	.
Cc1ccc(C(=O)N2CCN(c3ccc(NC(=O)c4cccnc4Cl)cc3)CC2)cc1	49*	5	-1	-6	0	8	57*	LYPLA2 gel ABPP=38
CC(=O)Nc1ccc(N2CCN(c3ccc(C(F)(F)F)cn3)CC2)nc1	52*	4	4	-2	8	-9	51*	LYPLA2 gel ABPP=27

Screening data (PubChem BioAssay)
